# Screening data from PubChem.
# HT1080NT lethal = kills 2HG-producing HT-1080-NT fibrosarcoma cells. HT-1080-NT fibrosarcoma viability, CellTiter-Glo ATP luminescence, 48 h. Potency, µM (doses to about 46.1 µM), for inactives: at the highest dose activity, negative = less viability, most hits filed as cytotoxic. 360,000 tested, 1.6% active. AID 686970;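 also: NT is the 2HG producing partner of a matched IDH1 knockdown line; 0% = DMSO-treated cells and -100% = media-only wells without cells; nearly all actives have a fitted effect of over 55% in size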
#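 Luminescent CellTiter-Glo readout after 48 hours of compound exposure at 37 degrees C defined viability of HT-1080-NT cells. Activity was normalized to DMSO wells and cell-free media wells; concentration-response curves were fitted and assigned curve classes.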
# ATXN viability = cell viability loss in ATXN counter-screen; S2 cells (HEK-293 line with an ATXN2-luciferase reporter) viability, CellTiter-Fluor protease fluorescence, 24 h; Potency, µM (titrated, usually from 56.7 µM), usual class: cytotoxic; 400,000 tested, 0.49% active; AID 651635; also: nearly all actives have a fitted effect of over 40% in size
# HepG2 tox = counter-screen for TGF-b inhibitors: cytotoxicity in HepG2 cells; HepG2 CAGA-GFP viability, ATP luminescence, 18 h; Potency, µM (highest dose often 46.1 µM), inactives show top-dose activity change, negative = cytotoxicity, most hits filed as cytotoxic; 410,000 tested, 0.76% active; AID 588856
#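 HepG2 CAGA-GFP cells (1000/well, DMEM with 1% FBS) received compound, then TGF-beta at 500 pg/mL final, and were incubated 18 hours at 37 degrees C. Viability was read by CellTiter-Glo luminescence. Media-only wells were set as complete cell-killing and DMSO as no toxicity.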
# HT1080 IDH1KD tx = toxicity to HT-1080 IDH1 knockdown cells (counter line); 360,000 tested, 2% active; Potency, µM (highest dose often 46.1 µM), for inactives: top-dose activity, negative = toxicity, actives largely listed as cytotoxic; HT-1080 IDH1 knockdown viability, ATP luminescence, 48 h; AID 686971;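 also: 0% = DMSO wells and -100% = cell-free medium wells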
#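 Cytotoxicity counter-line: IDH1KD HT-1080, 48 h, CellTiter-Glo. Curves classed by r2, magnitude and activity.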
# TGFb inhibitor = TGF-b pathway inhibition; HepG2 CAGA-GFP TGF-b/SMAD3 reporter, GFP fluorescence, 18 h; TGF-beta stimulated, 500 pg/mL final; AID 588855; 410,000 tested, 1.2% active; Potency, µM (series often up to 46.1 µM), inactives show at the top dose activity, negative = inhibition, hits mostly inhibitors; also: % is scaled to controls: 0 for no effect and ±100 for the full control effect; nearly all actives have a fitted effect of over 65% in size
#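 Inhibition of TGF-beta-driven CAGA-GFP reporter expression in HEPG2 cells is measured by cellular GFP fluorescence after 18 h stimulation with 500 pg/mL recombinant TGF-beta in 1% FBS medium at 37 degrees C.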
# ATXN2 expr inh = ATXN2 expression inhibition. 360,000 tested, 0.72% active. Potency, µM (top dose mostly 57 µM), without a hit: top-dose activity change, negative = inhibition, most hits filed as inhibitors. HEK-293 ATXN2-luciferase reporter, luminescence, 24 h; also: % is scaled to controls: 0 for no effect and ±100 for the full control effect; nearly all actives have a fitted effect of over 55% in size
#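 ATXN2-luciferase reporter cells (luciferase flanked by upstream and downstream ATXN2 gene portions) were treated 24 h at 37 °C with compounds at up to 57 uM. SteadyGlo luminescence gave expression; GF-AFC fluorescence gave viability.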
# Starred values were filed as active, the others as inactive; i = inactive; u = inconclusive; x = no result shown. Most compounds without a hit are left out; they make up all but 3.9% or so of the library. Calls follow the shape of the dose curve; as a rule, active = well fitted curve in the direction sought with a large enough effect; inconclusive = small, poorly fitted or top-dose-only effect, or another doubt; inactive = no such curve, though single readings can be large; an effect the other way counts as inactive or inconclusive. Potency is read from the fitted curve at half-maximal effect.
SMILES,HT1080NT lethal,ATXN viability,HepG2 tox,HT1080 IDH1KD tx,TGFb inhibitor,ATXN2 expr inh
CC(=O)c1csc(-c2cccc(-c3nc4ccc(Cl)cn4c3NC3CCCCC3)c2)c1,1%,i,-18%,8%,-3%,-8%
CC(=O)N(C(C)=O)c1ncnc2c1c(-c1ccc(Cl)cc1)nn2C(C)(C)C,u,u,-36%,15µM*,u,u
CC(=O)c1cccc(N=Nc2c(C)[nH]c3ccccc23)c1,-6%,i,-10%,-5%,-6%,33%
O=C(CCl)Nc1ccc2c(c1)OCO2,9.2µM*,x,-52%,18µM*,-15%,-16%
Cc1cccc(CN2C(=O)c3ccccc3Sc3ccc(C(=O)NCCN4CCOCC4)cc32)c1,u,i,-13%,-29%,-6%,-9%
CCOC(=O)c1ccc(Nc2nc(C)cc(C)n2)cc1,16%,i,4%,-3%,9%,15%
Cc1nc2c(C(=O)NCCc3ccccc3)c[nH]n2c(=O)c1Cc1ccccc1F,x,i,-63%,x,u,2%
CC(C)Sc1nnc2c3ccccc3n(C)c2n1,2%,x,x,5%,x,x
COc1ccc(CC2(CO)CCN(Cc3ccc(NC(C)=O)cc3)CC2)cc1,-14%,i,0%,-14%,17%,-6%
COc1cc2cc(C)c3nnc(SCC(=O)Nc4cc(C)on4)n3c2cc1OC,6%,i,9%,1%,17%,-1%
CCOC(=O)c1[nH]c(C)c(C(=O)Nc2ccc(C)c(C)c2)c1C,-14%,i,-17%,-26%,-11%,3%
CCCNC(=O)c1cc2c(c(-c3cccc(-c4ccc(F)cc4)c3)n1)[C@@H](CCO)N(S(=O)C(C)(C)C)C2 (stereo not given in full),u,u,-30%,u,16µM*,u
COc1ccc(OC)c(C2c3c(-c4ccc(Br)cc4)n[nH]c3C(=O)N2c2ccc(Cl)cc2)c1 (stereo not given),x,x,11µM*,x,4µM*,u
COc1ccc(CCNC(=O)c2cc(Nc3cc(C)cc(C)c3)nc3ccccc23)cc1OC,x,u,-28%,x,u,-39%
CC1=NN(C(=O)Cc2ccc([N+](=O)[O-])cc2)C(O)(C(F)(F)C(F)(F)F)C1 (stereo not given),1%,u,-70%,-14%,11µM*,x
Cc1ccc(NC(=O)CSc2ccccc2NC(=O)c2cccc(Cl)c2)cc1Cl,3%,i,-5%,12%,-19%,2%
COCCCNC(=O)C1CCCN(S(C)(=O)=O)C1 (stereo not given),-5%,i,3.5µM*,-12%,9%,-9%
Cc1ccc(S(=O)(=O)N2CCCC2)cc1[N+](=O)[O-],3%,i,2%,-10%,0%,-9%
Nc1ccccc1C#CC(=O)c1ccccc1,u,u,-84%,u,3.5µM*,x
O=C(Cn1cc(/C=C\[N+](=O)[O-])c2ccccc21)Nc1ccccc1,u,x,11µM*,3.7µM*,8.9µM*,u
Cn1cnc([N+](=O)[O-])c1NC(C)(C)C,21%,i,4%,10%,15%,-5%
COc1cc(NC(=O)c2cc(-c3ccc4c(c3)OCO4)on2)cc(OC)c1OC,8.2µM*,i,-6%,5.8µM*,u,-15%
NS(=O)(=O)c1ccc(CCNc2nn3c(-c4cccc(OC(F)(F)F)c4)cnc3s2)cc1,8.2µM*,u,-24%,8.2µM*,u,25µM*
O=C(C[C@H]1C[C@H](C(=O)N2CCOCC2)[C@@]2(CCC3CCCC3)c3[nH]c4ccc(Cl)cc4c3CCN2C1=O)NCCCn1ccnc1,u,x,-82%,u,11µM*,u
O=C(Cn1c(=O)n(-c2ccc(Cl)cc2)c(=O)c2sc3ccccc3c21)NC1CCCCC1,x,u,7%,x,u,-8%
